Screening data deposited in PubChem BioAssay by National Center for Advancing Translational Sciences (NCATS).
AmpC det inh = inhibitors of E. coli AmpC beta-lactamase with detergent; P00811; purified AmpC, nitrocefin hydrolysis with detergent; Potency, µM (top dose mostly 28.7 µM), for the others: top-dose activity change, negative = inhibition; hit rate 0.09% among 71,000; active = well fitted curve in the direction sought with a large enough effect; inconclusive = small, poorly fitted or top-dose-only effect; also: % is scaled to controls: 0 for no effect and ±100 for the full control effect
Target sequence (P00811 whole entry, looked up): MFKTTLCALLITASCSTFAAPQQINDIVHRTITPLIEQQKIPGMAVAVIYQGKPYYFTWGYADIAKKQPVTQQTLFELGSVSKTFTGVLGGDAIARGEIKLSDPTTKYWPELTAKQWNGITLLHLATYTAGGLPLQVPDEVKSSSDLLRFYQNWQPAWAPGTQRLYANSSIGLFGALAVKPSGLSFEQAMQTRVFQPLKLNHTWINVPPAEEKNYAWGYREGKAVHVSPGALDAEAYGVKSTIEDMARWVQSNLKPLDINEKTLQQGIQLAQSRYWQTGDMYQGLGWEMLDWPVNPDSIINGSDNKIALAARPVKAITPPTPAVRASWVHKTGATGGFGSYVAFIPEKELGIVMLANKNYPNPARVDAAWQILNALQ
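E. coli AmpC (5.3 nM) in 20 mM phosphate pH 7.0 with 0.01% Triton X-100, preincubated 15 min RT with compound; nitrocefin (2 uL of 800 uM stock) hydrolysis followed by 480 nm absorbance every 20 s over 4 min.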
SmPrx2 inh = blocks S. mansoni peroxiredoxin 2 enzymatic activity; S. mansoni Prx2 activity coupled to TGR/GSH (TGR is thioredoxin glutathione reductase), NADPH fluorescence loss, qHTS; Potency, µM; hit rate 0.07% among 65,000; AID 448
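Purified S. mansoni TGR and Prx2 in pH 7.4 phosphate buffer with EDTA and Tween-20 were preincubated with compounds for 15 min. Further NADPH/GSH was added, then a 2.5 mM H2O2 aliquot initiated turnover, followed kinetically by NADPH fluorescence.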
AmpC inh no det = blocks E. coli AmpC beta-lactamase in absence of detergent; AmpC nitrocefin hydrolysis, absorbance 480 nm, no detergent; Potency, µM (series often up to 28.7 µM), inactives show top-dose activity change, negative = inhibition; hit rate 1.8% among 71,000; AID 585; also: % of control where 0% means no effect
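AmpC, 20 mM phosphate pH 7.0; 15 min cpd preinc, RT; start with nitrocefin (800 uM stock); A480 kinetic read, 20 s intervals, 4 min. No-enzyme wells = negative control.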
LT uptake inh = inhibitors of anthrax lethal toxin internalization; Potency, µM (titrated, usually from 40 µM), inactives show top-dose activity change, negative = inhibition, usual class: inhibitors; AID 912; hit rate 0.67% among 70,000; Cells, anthrax lethal toxin internalization, FRET ratio (460/530); also: % is scaled to controls: 0 for no effect and ±100 for the full control effect; nearly all actives have a fitted effect of over 50% in size
The depositor's hits bear a star; ? = inconclusive; · = no result given; [ ] = dose if it differs, or a comment. Shown are actives, neighbours in structure and some others; about 2.6% of the full set was active somewhere. Unless noted, calls follow the shape of the full dose curve. Potency is read from the fitted curve at half-maximal effect.

SMILES	AmpC det inh	SmPrx2 inh	AmpC inh no det	LT uptake inh
CSc1nc(-c2ccco2)nn1C(=O)c1ccc(C)cc1	11.7%	>57	3.98µM*[single pt active]	?
Cc1sc2nc3ccc(N4CCCC4)nn3c(=O)c2c1C	18.5%	>57	3.98µM*[single pt active]	-13.5%
CCc1ccc(N2CC34C=CC(O3)C(C(=O)OC)C4C2=O)cc1 (centres undefined)	6.2%	>57	3.98µM*[single pt active]	-14.0%
CN1CCN(CN2C(=O)C3C4C=CC(C3C2=O)C2C3C(=O)N(CN5CCN(C)CC5)C(=O)C3C42)CC1 (centres undefined)	-1.7%[5.75 µM]	>57	-0.1%[5.75 µM]	-5.7%[8 µM]
CCN(CC)CCOC(=O)c1cc(Cl)c(N)cc1OC	-2.4%	>57	1.1%	-21.3%
COCc1cc(C)nc(N2CCN(c3ccccc3)CC2)c1C#N	17.4%	>57	10.4%	10µM*
O=C(O)[C@@H](O)[C@@H](O)[C@@H]1[O][Sb][O][C@@H]1CO	-4.7%[5.75 µM]	0.855*	5.8%[5.75 µM]	-3.5%[8 µM]
CCCCOC(=O)C1C2C=CC3(CN(CCc4ccccc4)C(=O)C13)O2 (centres undefined)	11.7%	>57	3.98µM*[single pt active]	14.9%
CCCCNc1nc(C)nc2c1nc(-c1ccccc1)n2C1CCN(Cc2ccccc2)C1 (centres undefined)	9.9%	·	96.1%	12.6µM*
COCCn1c(=O)c(-c2ccc(Cl)cc2)nc2cnc(N3CCOCC3)nc21	1.6%	>57	7.7%	-5.8%
Cc1ccc2oc(=O)c3cc(C(=O)N4CCN(C(=O)c5ccco5)CC4)sc3c2c1	12.5%	>57	2.4%	-4.1%
Cc1nc2cnc(N3CCN(C)CC3)nc2n(CCc2ccccc2)c1=O	-0.9%	>57	66.1%	2.5%
O=[N+]([O-])c1ccc(NN=C2c3ccccc3Cc3ccccc32)c([N+](=O)[O-])c1	-2.9%[5.75 µM]	>57	-3.9%[5.75 µM]	-19.7%[8 µM]
CC1CCN(c2nc3c(c(=O)[nH]c(=O)n3C)n2Cc2ccccc2)CC1	10.2%	>57	-0.3%	21.2%
O=C1C2CC=CCC2C(=O)N1CC1CCCO1 (centres undefined)	-1.6%	>57	-10.6%	-12.5%
Cc1ccc(S(=O)(=O)n2nc(C)c(Br)c2C)c(C)c1C	7.9%	>57	-7.5%	12.6µM*
O=C(CSc1nnc(Cc2cc(=O)[nH]c(=O)[nH]2)n1-c1ccccc1)N1CCCCC1	11.2%	>57	3.16µM*[single pt active]	-1.8%
COc1ccc(-n2c(Cc3cc(=O)[nH]c(=O)[nH]3)nnc2SCC(=O)Nc2ccccc2)cc1	11.4%	>57	?	?
CCCC(=O)n1nc(-c2ccco2)nc1SCc1ccccc1	-7.3%	>57	10µM*	-2.9%
COc1ccccc1C(=O)N(Cc1ccco1)C1CCS(=O)(=O)C1 (centres undefined)	14.7%	>57	8.1%	3.4%
Cc1ccccc1NS(=O)(=O)c1ccc2[nH]cc(C(=O)N(C)Cc3ccco3)c(=O)c2c1	1.0%	>57	-14.4%	6.2%
CCCn1c(-c2ccc(F)cc2)nc2c(NC(C)CCCN(CC)CC)nc(C)nc21 (centres undefined)	12.1%	·	47.5%	-3.4%
C[C@H]1C=C2C=C[C@H](C)[C@H](CC[C@@H]3C[C@@H](O)CC(=O)O3)[C@H]2[C@@H](OC(=O)[C@@H](C)CCO)C1	-6.2%	>57	131.2%	-12.6%
COc1ccc(-n2c(Cc3cc(=O)[nH]c(=O)[nH]3)nnc2SCC(=O)N2CCCC2)cc1	14.4%	>57	3.98µM*[single pt active]	-4.8%
Cc1nc(NCc2ccccc2)c2nc(-c3ccccc3)n(C3CCN(Cc4ccccc4)C3)c2n1 (centres undefined)	14.7%	·	70.5%	?
SMILES	AmpC det inh	SmPrx2 inh	AmpC inh no det	LT uptake inh
O=S(=O)(c1ccccc1)N1CCC[C@@]2(CCN(Cc3cc(C(F)(F)F)cc(C(F)(F)F)c3)C2)C1	-2.0%	>57	-8.8%	-0.4%
O=C(CC1SC2=NCCN2C1=O)Nc1ccc(Br)cc1 (centres undefined)	-1.5%	>57	7.8%	?
O=C1C2CC=CCC2C(=O)N1SC(Cl)(Cl)Cl (centres undefined)	-3.5%	·	?	3.16µM*
O=C(CSc1nnc(Cc2cc(=O)[nH]c(=O)[nH]2)n1-c1ccccc1)N1CCCC1	-1.2%	>57	-16.9%	7.9%
Cc1cc2ccccc2n1CCNC(=O)C(C)C	10.0%	>57	21.5%	-6.1%
Cc1cc(NC(=O)CSc2ncnc3sc4c(c23)CCC(C)C4)no1 (centres undefined)	-4.5%	>57	5.01µM*	-1.4%
O=c1cnc2cnc(OCc3ccccc3)nc2n1Cc1ccc(F)cc1	-0.4%	>57	53.9%	-1.6%
CCc1cc(=O)oc2cc(C)cc(O)c12	9.2%	>57	3.98µM*[single pt active]	-3.3%
c1ccc(B2OC[C@@H]3OB(c4ccccc4)O[C@H]([C@@H]4COB(c5ccccc5)O4)[C@@H]3O2)cc1	1.58µM*	>57	-43.5%[5.75 µM]	4.7%[8 µM]
CCCn1c(Nc2nc3ccccc3n2C)nc2ccccc21	-3.9%	>57	-12.8%	6.31µM*
CC(=O)Cc1nsc(NC(=O)c2cc(-c3cccc(C(F)(F)F)c3)oc2C)n1	-2.7%	>57	15.8µM*[single pt active]	-14.3%
Nc1nc(-c2ccco2)nn1C(=O)CCc1ccccc1	-7.1%	>57	26.3%	9.0%
O=c1c(CCc2ccccc2)nc2cnc(N3CCNCC3)nc2n1C1CC1	-4.9%	>57	38.9%	?
O=C(O)CCC(=O)N1CCN(c2ccccn2)CC1	16.6%	>57	?	-8.6%
Cl.Cl.Cl.Cl.Cl.Cl.N.N.N.N.NNNNN.NNNNN.O.O.[Ru].[Ru].[Ru]	-6.8%	>57	5.01µM*	-5.6%
CC1CCN(C(=O)CSc2nnc(Cc3cc(=O)[nH]c(=O)[nH]3)n2-c2ccc(Cl)cc2)CC1	7.6%	>57	3.98µM*[single pt active]	-2.4%
c1ccc(C(CN2CCOCC2)c2ccccc2)cc1	-2.6%	>57	18.9%	3.2%
CCOC(=O)N1CCN(c2c(N3CCC(N4CCCCC4)CC3)c(=O)c2=O)CC1	12.0%	>57	3.98µM*[single pt active]	10.8%
Cn1c(NCc2ccccc2Cl)nc2ccccc21	10.4%	>57	3.98µM*[single pt active]	-23.9%
Cc1ccc2oc(=O)c3cc(C(=O)N4CCN(c5ncccn5)CC4)sc3c2c1	10.7%	>57	3.98µM*[single pt active]	-16.2%
CC(C)C[C@H](N)CSSC[C@@H](N)CC(C)C	2.8%	>57	7.7%	17.4%
O=C(c1ccc(F)cc1)C(CN1CCOCC1)c1ccccc1 (centres undefined)	-3.9%	·	42.3%	12.6µM*
O=C(O)CCSc1ncnc2nc[nH]c12	-3.5%[5.75 µM]	>57	2.4%[5.75 µM]	-7.6%[8 µM]
COc1ccc(C(C)N2CC34C=CC(O3)C(C(=O)OCC(C)C)C4C2=O)cc1 (centres undefined)	14.8%	>57	3.98µM*[single pt active]	-9.0%
COc1ccc2c(c1)OC13CCN(C)CC1C2C(C(=O)c1ccc(F)cc1)C(=O)N3 (centres undefined)	16.3%	>57	3.98µM*[single pt active]	-17.7%
O=C(NCCc1c[nH]c2ccccc12)c1ccc(S(=O)(=O)NCc2ccco2)cc1	-3.8%	>57	15.8µM*	-28.1%
Brc1ccc(Oc2ccc(Br)cc2Br)c(Br)c1	12.8%	·	12.6µM*	?
CCc1cc(=O)oc2cc(C)c3c(C)coc3c12	-4.5%	>57	-8.1%	-16.0%
CN(C)c1ccccc1CN1CCCN(Cc2ccccc2N(C)C)C1c1ccncc1	-0.1%[5.75 µM]	>57	10.2%[5.75 µM]	-28.9%[8 µM]
